Values without a mark were called inactive. Records with an inconclusive call do not appear. Activity calls are given as the source filed them. Unless noted, calls follow the shape of the dose curve; as a rule, active = well fitted curve in the direction sought with a large enough effect; inconclusive = small, poorly fitted or top-dose-only effect, or another doubt; inactive = no such curve, though single readings can be large; an effect the other way counts as inactive or inconclusive.
Test system: not listed separately
Assay: qHTS for small molecule inhibitors of Yes1 kinase: Counter Assay (AID 686950);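 also: no kinase present so only ADP-Glo detection of a fixed ADP amount is tested; luminescence from ADP-Glo reporting ADP in a fixed ATP and ADP mixture; 0% = DMSO wells with ATP plus ADP and -100% = ATP-only wells without ADP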
Conditions: series mostly up to 76.9 µM; activity change, negative = inhibition: at the top concentration
Procedure, shortened: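 Measuring interference with ADP-Glo, the assay ran 60 min at room temperature on an ATP/ADP mix lacking enzyme. Values were normalized to ATP-plus-ADP (maximum) and ATP-only (minimum) DMSO controls.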

| SMILES | activity change, negative = inhibition [%] | outcome |
| --- | --- | --- |
| COc1ccc(C2CC(c3ccccc3)=NN2c2ccc(S(N)(=O)=O)cc2)cc1 (centres undefined) | 0.855 |  |
| Cc1nc(N)sc1-c1ccnc(Nc2ccc(N3CCOCC3)cc2)n1 | 0.11 |  |
| N#Cc1ccc(NC(=O)Nc2ccccc2Br)c2n[nH]nc12 | -3.08 |  |
| O=C(Nc1ccccc1-c1cn2c(CN3CCNCC3)csc2n1)c1cnc2ccccc2n1 | 2.63 |  |
| c1ccc2c(-c3cnn4cc(-c5ccc(N6CCNCC6)cc5)cnc34)ccnc2c1 | -6.81 |  |
| O=c1cc(N2CCOCC2)oc2c(-c3cccc4c3sc3ccccc34)cccc12 | 3.57 |  |
| CC(C)C(=O)Nc1ncc(-c2cc(C(F)F)nn2-c2c(Cl)cccc2Cl)s1 | 1.71 |  |
| O=C(Nc1cc(Cl)cc2c1[nH]c1cnccc12)c1cccnc1 | -0.453 |  |
| O=c1cc(CN2CCOCC2)occ1OCCCCCSc1ccnc2cc(C(F)(F)F)ccc12 | -11.2 |  |
| Cc1ccc(F)c(NC(=O)Nc2ccc(-c3cccc4[nH]nc(N)c34)cc2)c1 | 4.88 |  |
| CS(=O)c1ccc(-c2nc(-c3ccc(F)cc3)c(-c3ccncc3)[nH]2)cc1 (centres undefined) |  | inactive |
| CN(C)Cc1ccc(-c2nc3cccc4c3n2CCNC4=O)cc1 | 3.88 |  |
| CC(C)(C)c1cc(C(=O)O)c(NC(=O)Nc2ccc3[nH]ncc3c2)s1 | 0.74 |  |

Biological target: Arylsulfatase A (Homo sapiens) (UniProt P15289)
Sequence (P15289 whole entry, looked up): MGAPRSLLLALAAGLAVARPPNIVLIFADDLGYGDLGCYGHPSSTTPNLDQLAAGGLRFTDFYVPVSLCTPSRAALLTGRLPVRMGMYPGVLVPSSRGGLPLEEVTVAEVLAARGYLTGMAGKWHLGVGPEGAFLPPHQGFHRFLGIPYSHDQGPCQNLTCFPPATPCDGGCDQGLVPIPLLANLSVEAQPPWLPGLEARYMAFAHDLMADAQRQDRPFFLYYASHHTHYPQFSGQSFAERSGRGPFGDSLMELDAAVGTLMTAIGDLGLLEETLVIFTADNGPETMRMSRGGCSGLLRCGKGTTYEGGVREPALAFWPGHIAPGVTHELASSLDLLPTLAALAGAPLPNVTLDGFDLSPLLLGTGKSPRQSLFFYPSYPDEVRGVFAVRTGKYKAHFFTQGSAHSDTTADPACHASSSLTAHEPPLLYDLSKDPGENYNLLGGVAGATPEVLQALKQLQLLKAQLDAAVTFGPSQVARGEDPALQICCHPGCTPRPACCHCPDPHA
Assay: qHTS screen for enhancers of Arylsulfatase A (ASA1): LOPAC Validation Assay (AID 720538); as to activity change, positive = activation: 0% is about no effect
Conditions: ASA enzyme activity, LOPAC qHTS enhancer assay; series mostly up to 57.5 µM; activity change, positive = activation: at the top concentration
Procedure, shortened: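 SV40-transformed skin fibroblasts from an MLD patient (ASA-I179S) were treated with compounds for 48h at 37 degree C, then lysed with 0.5mM pNCS final substrate for 14h at room temperature; NaOH stop, fluorescence read (Ex=525 nm; Em=598 nm).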

| SMILES | outcome | activity change, positive = activation [%] |
| --- | --- | --- |
| Clc1ccc(C(c2ccc(Cl)cc2)n2cc[n+](CC(OCc3ccc(Cl)cc3Cl)c3ccc(Cl)cc3Cl)c2)cc1 (centres undefined) | inactive |  |
| CCn1cc(C(=O)O)c(=O)c2ccc(C)nc21 | inactive |  |
| COc1ccccc1N1CCN(CCCNc2cc(=O)n(C)c(=O)n2C)CC1 |  | -554 |
| NCCS | inactive |  |
| COC(=O)[C@@H]1[C@H]2C[C@H]3c4[nH]c5ccccc5c4CCN3C[C@@H]2CC[C@@H]1O | inactive; inhibitor; fitted 2.3934 uM |  |
| CCN(CC)CCNC(=O)c1ccc(N)cc1 |  | 12.3 |
| CC(=O)c1ccc(S(=O)(=O)NC(=O)NC2CCCCC2)cc1 |  | 13.8 |
| Clc1ccc(Cn2c(CN3CCCC3)nc3ccccc32)cc1 | inactive; inhibitor; fitted 0.0054 uM |  |
| CN(C)CCC(c1ccccc1)c1ccccn1 (centres undefined) | inactive |  |
| O=c1cc(-c2ccc(O)cc2)oc2cc(O)cc(O)c12 |  | -24 |
| CC(=O)O[C@]1(C(C)=O)CC[C@H]2[C@@H]3C=C(Cl)C4=CC(=O)[C@@H]5C[C@@H]5[C@]4(C)[C@H]3CC[C@@]21C | inactive |  |
| CCCCCN(C)CCC(O)(P(=O)(O)O)P(=O)(O)O |  | 0.66 |
| CC(=O)N[C@@H](CS)C(=O)O |  | -95.8 |
| CC1(C)CCC2=C(O1)c1ccccc1C(=O)C2=O |  | -0.814 |
| CCCCC1C(=O)N(c2ccccc2)N(c2ccccc2)C1=O | inactive |  |
| O=C1NC(=O)C(c2ccccc2)(c2ccccc2)N1 |  | 10.3 |
| CC(C)(C)c1ccc(C(O)CCCN2CCC(C(O)(c3ccccc3)c3ccccc3)CC2)cc1 (centres undefined) |  | -37.1 |

Test system: not listed separately
Assay: qHTS for Activators of Parkin Expression: LOPAC Validation Assay (FLuc Reporter) (AID 720573; also: potency is read from the fitted curve at half-maximal effect;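 as to activation: 0% = DMSO and 100% = positive control compounds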)
Conditions: Cell line, PRKN promoter firefly luciferase reporter; series mostly up to 46.1 µM; activation: at the top concentration
Procedure, shortened: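 Neuronal cell line stably carrying FLuc/NLuc coincidence reporter under Parkin promoter; cells plated 24 h, then compounds added in 7-point dose response for 24 h at 37 C. FLuc luminescence read; normalized to DMSO and positive control (100%).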

| SMILES | activation [%] | Potency |
| --- | --- | --- |
| Clc1ccc(C(c2ccc(Cl)cc2)n2cc[n+](CC(OCc3ccc(Cl)cc3Cl)c3ccc(Cl)cc3Cl)c2)cc1 (centres undefined) | -18.7 |  |
| CCn1cc(C(=O)O)c(=O)c2ccc(C)nc21 | -9.79 |  |
| COc1ccccc1N1CCN(CCCNc2cc(=O)n(C)c(=O)n2C)CC1 | -6.42 |  |
| NCCS | 8.28 |  |
| COC(=O)[C@@H]1[C@H]2C[C@H]3c4[nH]c5ccccc5c4CCN3C[C@@H]2CC[C@@H]1O | -2.55 |  |
| CCN(CC)CCNC(=O)c1ccc(N)cc1 | -4.92 |  |
| CC(=O)c1ccc(S(=O)(=O)NC(=O)NC2CCCCC2)cc1 | -2.56 |  |
| Clc1ccc(Cn2c(CN3CCCC3)nc3ccccc32)cc1 | -14.1 |  |
| CN(C)CCC(c1ccccc1)c1ccccn1 (centres undefined) | -3.9 |  |
| O=c1cc(-c2ccc(O)cc2)oc2cc(O)cc(O)c12 |  | 3.26 µM (active) |
| CC(=O)O[C@]1(C(C)=O)CC[C@H]2[C@@H]3C=C(Cl)C4=CC(=O)[C@@H]5C[C@@H]5[C@]4(C)[C@H]3CC[C@@]21C | -9.32 |  |
| CCCCCN(C)CCC(O)(P(=O)(O)O)P(=O)(O)O | -9.15 |  |
| CC(=O)N[C@@H](CS)C(=O)O | -2.5 |  |
| CC1(C)CCC2=C(O1)c1ccccc1C(=O)C2=O | -50.2 |  |
| CCCCC1C(=O)N(c2ccccc2)N(c2ccccc2)C1=O | -10.9 |  |
| O=C1NC(=O)C(c2ccccc2)(c2ccccc2)N1 |  | inactive |
| CC(C)(C)c1ccc(C(O)CCCN2CCC(C(O)(c3ccccc3)c3ccccc3)CC2)cc1 (centres undefined) | -48.7 |  |

Test system: not listed separately
Assay: qHTS assay for small molecule agonists of the antioxidant response element (ARE) signaling pathway measured by Nrf2-dependant transcriptional activity (AID 720636; active = well fitted curve in the direction sought with a large enough effect in the repeat runs; an effect the other way counts as inactive or inconclusive;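 also: HepG2 cells with an ARE-driven luciferase reporter; % of control where 0% means no effect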)
Conditions: ARE-luc HepG2, Nrf2 luciferase reporter, 16 h; series mostly up to 92.4 µM; activation: at the top concentration
Procedure, shortened: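 In HepG2 cells engineered with an Nrf2-responsive luciferase gene, ARE induction was quantified as luminescence after 16 hr compound treatment at 37 C.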

| SMILES | Potency | activation [%] |
| --- | --- | --- |
| CCn1cc(C(=O)O)c(=O)c2ccc(C)nc21 | inactive |  |
| CC(=O)c1ccc(S(=O)(=O)NC(=O)NC2CCCCC2)cc1 | inactive |  |
| CN(C)CCC(c1ccccc1)c1ccccn1 (centres undefined) |  | 0.923 |
| CC(=O)O[C@]1(C(C)=O)CC[C@H]2[C@@H]3C=C(Cl)C4=CC(=O)[C@@H]5C[C@@H]5[C@]4(C)[C@H]3CC[C@@]21C | inactive |  |
| CC(=O)N[C@@H](CS)C(=O)O |  | -0.0508 |
| CCCCC1C(=O)N(c2ccccc2)N(c2ccccc2)C1=O | inactive |  |
| O=C1NC(=O)C(c2ccccc2)(c2ccccc2)N1 | inactive |  |
